The values that follow come from PubChem BioAssay (Tox21).

A number with no mark means an inactive call. Results filed as inconclusive are left out. The source made the active and inactive calls. Unless noted, the call rests on the fitted dose curve; in most records, active means well fitted curve in the direction sought with a large enough effect in the repeat runs; inconclusive means weak or mixed curves; inactive means no such curve, though single readings can be large; an effect the other way counts as inactive or inconclusive.

Experiment [1] is described as follows: qHTS assay to identify small molecule antagonists of the estrogen receptor beta (ER-beta) signaling pathway - cell viability counter screen (AID 1259382). Further: nearly all actives have a fitted effect of over 55% in size. Further: potency means the concentration at half of the fitted maximal effect.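 On activity change, negative = cytotoxicity: HEK293T cells carrying ER-beta-UAS-bla reporter stimulated with estradiol; series mostly up to about 92 µM.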 The method, boiled down:
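ER-beta-UAS-bla HEK293T cells in 2% charcoal-stripped FBS medium, treated with compound plus 1 nM 17-beta-estradiol for 16 h at 37C. Viability read by CellTiter-Glo luminescence after 30 min at room temperature in the same wells.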

Experiment [2] has as its target Estrogen receptor (Homo sapiens) (UniProt P03372). Briefly: qHTS assay to identify small molecule agonists of the estrogen receptor alpha (ER-alpha) signaling pathway in the presence of an antagonist (AID 1259383; calls by dose curve; further: top concentration of the series differs between compounds; nearly all actives have a fitted effect of over 15% in size). The method, boiled down:
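VM7Luc4E2 cells express endogenous full-length ER-alpha with an ERE-luciferase reporter and were hormone-deprived for 5 days. Compounds at 15 concentrations were added with 10.0nM ICI-182,780 for 22hr at 37C. Luminescence was read with ONE-Glo.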
A general note: qHTS replaces the single test concentration by a dilution series.

The nature of experiment [3]: qHTS assay to identify small molecule agonists or antagonists of the thyroid stimulating hormone receptor (TSHR) signaling pathway - wild type cell line counter screen (AID 1259384; calls by dose curve). The method, boiled down:
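Counter screen in untransfected Hek293: compounds (15-point titration, triplicate) plus phosphodiesterase inhibitor Ro20-1724 added after 18 h plating; 30 min RT. Intracellular cAMP via competitive d2/cryptate immunoassay, 1 h incubation.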

The target in experiment [4] is Thyrotropin receptor (Homo sapiens) (UniProt P16473). Briefly: qHTS assay to identify small molecule antagonists of the thyroid stimulating hormone receptor (TSHR) signaling pathway (AID 1259385; calls by dose curve; further: nearly all actives have a fitted effect of over 20% in size; further: potency means the concentration at half of the fitted maximal effect). The method, boiled down: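 Antagonist mode: compound-treated TSHR-expressing HEK293 cells were stimulated with 1.5 ng/mL TSH (final) in presence of Ro20-1724 for 30 min at RT. HTRF cAMP detection after 1 h; each compound tested at 15 concentrations, triplicate.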
Sequence of Thyrotropin receptor (Homo sapiens) (P16473 whole entry, looked up): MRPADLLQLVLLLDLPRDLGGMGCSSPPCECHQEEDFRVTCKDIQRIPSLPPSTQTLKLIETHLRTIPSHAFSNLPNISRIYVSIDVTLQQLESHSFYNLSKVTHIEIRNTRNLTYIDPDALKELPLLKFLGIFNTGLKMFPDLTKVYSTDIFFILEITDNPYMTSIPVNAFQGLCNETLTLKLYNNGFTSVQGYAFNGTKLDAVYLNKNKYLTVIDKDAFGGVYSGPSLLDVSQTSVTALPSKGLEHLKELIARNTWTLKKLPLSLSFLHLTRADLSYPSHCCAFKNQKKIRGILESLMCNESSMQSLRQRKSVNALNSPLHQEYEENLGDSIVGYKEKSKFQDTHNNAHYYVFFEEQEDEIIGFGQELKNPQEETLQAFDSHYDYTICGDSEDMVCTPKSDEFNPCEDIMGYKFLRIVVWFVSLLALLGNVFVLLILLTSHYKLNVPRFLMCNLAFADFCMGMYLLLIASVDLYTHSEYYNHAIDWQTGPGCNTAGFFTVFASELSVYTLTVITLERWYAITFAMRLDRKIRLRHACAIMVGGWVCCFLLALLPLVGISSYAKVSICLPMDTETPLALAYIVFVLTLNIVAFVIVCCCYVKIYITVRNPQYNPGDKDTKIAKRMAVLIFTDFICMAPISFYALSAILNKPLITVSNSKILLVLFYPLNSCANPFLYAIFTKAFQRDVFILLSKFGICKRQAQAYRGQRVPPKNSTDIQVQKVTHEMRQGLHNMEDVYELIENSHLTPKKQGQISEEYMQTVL

Experiment [5] is described as follows: qHTS assay to identify small molecule agonists of the estrogen receptor alpha (ER-alpha) signaling pathway in the presence of an antagonist - cell viability counter screen (AID 1259386).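 Further: series mostly up to about 92 µM; cells exposed to compounds for 22 h at 37 °C before the viability read; nearly all actives have a fitted effect of over 30% in size.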 In short, it runs like this: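 Cell viability in VM7Luc4E2 cells (endogenous full-length ER-alpha) measured by CellTiter-Fluor fluorescence in the same wells as the luciferase screen. Cells pre-cultured 5 days in charcoal-stripped serum, then treated 22 h with compounds at 15 concentrations plus 10.0nM ICI-182,780.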

In experiment [6] the target is Progesterone receptor (Homo sapiens) (UniProt P06401). Briefly: qHTS assay to identify small molecule agonists of the progesterone receptor (PR) signaling pathway (AID 1346784; calls by dose curve; further: nearly all actives have a fitted effect of over 30% in size). The method, boiled down:
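Compounds were tested for PR agonism in HEK 293T cells bearing a beta-lactamase gene under UAS control. Treatment lasted 16 hr at 37C; signal came from fluorescence of a FRET substrate.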

Experiment [7] in a line: qHTS assay to identify small molecule antagonists of the progesterone receptor (PR) signaling pathway - cell viability counter screen (AID 1346798). Further: nearly all actives have a fitted effect of over 50% in size. Further: potency means the concentration at half of the fitted maximal effect. On activity change, negative = cytotoxicity: series mostly up to about 92 µM. The method, boiled down: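 Following a 4 hr attachment, PR-UAS-bla HEK293T cells in charcoal-stripped FBS medium were exposed to compounds with R5020 for 16 hr; CellTiter-Glo was added and luminescence read after 30 min at room temperature.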

A short description of experiment [8]: qHTS assay to identify small molecule antagonists of the TGF-beta/Smad signaling pathway - cell viability counter screen (AID 1346824). Further: nearly all actives have a fitted effect of over 50% in size. In short, it runs like this:
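Cytotoxicity counter-screen run in the same wells as the beta-lactamase Smad reporter read: CellTiter-Glo luminescence after 30 min at room temperature. HEK 293T SBE-bla cells had 5 hr compound exposure at 37 C with TGF-beta1 (0.25 ng/mL stock).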

Experiment [9] in a line: qHTS assay to identify small molecule agonists of the TGF-beta/Smad signaling pathway - cell viability counter screen (AID 1346829). Further: top concentration of the series differs between compounds; nearly all actives have a fitted effect of over 45% in size. In short, it runs like this: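 HEK 293T SBE-bla line, 5 hr compound exposure at 37 C, multiplexed CellTiter-Glo viability read by luminescence.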
A short description of experiment [10]: qHTS assay to identify small molecule agonists of the TGF-beta/Smad signaling pathway (AID 1346859; active means well fitted activation curve with a large enough effect in the signal ratio in the repeat runs, not every such curve was filed as active; the % refers to the signal ratio; further: series mostly up to about 77 µM). In short, it runs like this:
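Each well held 4,000 SBE-bla HEK 293T cells incubated overnight before compound addition; 5 hr later the cleavable FRET substrate went on for 2 hr at room temperature, and fluorescence was read at two emissions.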

Experiment [11] is described as follows: Caspase-3/7 induction in HepG2 cells by small molecules, qHTS assay (AID 1346978). Further: nearly all actives have a fitted effect of over 15% in size. The method, boiled down: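 Caspase-3/7 induction was measured by Caspase-Glo 3/7 luminescence (30 min, room temperature) after a 17 hr compound exposure of wild-type HepG2 cells seeded at 2,000 per well and pre-incubated 5 hr.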
Experiment [12] is described as follows: Caspase-3/7 induction in CHO-K1 cells by small molecules, qHTS assay (AID 1346980). Further: nearly all actives have a fitted effect of over 15% in size. In short, it runs like this:
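Luminescent Caspase-Glo 3/7 read (30min, room temperature) quantified apoptosis induction. Cells were wild-type CHO-K1, treated with compound for 17hr at 37 C and 5% CO2.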

Experiment [13] addresses Progesterone receptor (Homo sapiens) (UniProt P06401). Nature of the experiment: qHTS assay to identify small molecule antagonists of the progesterone receptor (PR) signaling pathway (AID 1346795; active means well fitted inhibition curve with a large enough effect in the signal ratio in the repeat runs, not every such curve was filed as active; the % refers to the signal ratio; further: potency means the concentration at half of the fitted maximal effect). In short, it runs like this: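 In HEK293T cells bearing the PR-UAS-bla reporter, compound effects on promegestone-driven (1 nM) beta-lactamase expression are assessed after 16 hr using a fluorescent FRET substrate incubated 2 hr at room temperature.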

The target in experiment [14] is Thyrotropin-releasing hormone receptor (Homo sapiens) (UniProt P34981). Nature of the experiment: qHTS assay to identify small molecule antagonists of the thyrotropin-releasing hormone receptor (TRHR) signaling pathway (AID 1346877; active means well fitted inhibition curve with a large enough effect in the repeat runs, not every such curve was filed as active; further: series mostly up to about 51 µM). The method, boiled down: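 TRHR-expressing HEK293 cells loaded with calcium dye for 2 h at 37 C; compounds pre-incubated 5 min at room temperature before TRH challenge at 1 nM final. Intracellular calcium fluorescence read kinetically for 3 min; 15 concentrations in triplicate.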
Sequence of Thyrotropin-releasing hormone receptor (Homo sapiens) (P34981 whole entry, looked up): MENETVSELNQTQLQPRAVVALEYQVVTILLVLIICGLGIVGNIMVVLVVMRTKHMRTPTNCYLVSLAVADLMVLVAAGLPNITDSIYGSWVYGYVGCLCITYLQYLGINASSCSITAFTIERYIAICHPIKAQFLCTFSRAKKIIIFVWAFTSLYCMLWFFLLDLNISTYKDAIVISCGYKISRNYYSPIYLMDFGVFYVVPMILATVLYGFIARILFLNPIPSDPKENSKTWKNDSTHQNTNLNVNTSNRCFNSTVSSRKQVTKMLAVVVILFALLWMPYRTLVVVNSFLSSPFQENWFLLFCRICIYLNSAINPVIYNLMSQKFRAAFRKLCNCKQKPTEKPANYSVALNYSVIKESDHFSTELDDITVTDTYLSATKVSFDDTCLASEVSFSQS

Experiment [15] shares this target. Briefly: qHTS assay to identify small molecule agonists of the thyrotropin-releasing hormone receptor (TRHR) signaling pathway (AID 1346891; calls by dose curve; further: series mostly up to about 58 µM). The method, boiled down: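 Screening of agonists relied on calcium signalling in HEK293 cells expressing human TRHR: dye loading 2 h at 37 °C preceded compound addition and a 3-min fluorescence time course.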
The nature of experiment [16]: Human pregnane X receptor (PXR) small molecule agonists, qHTS cell viability counter screen (AID 1346977). Further: nearly all actives have a fitted effect of over 50% in size. Further: potency means the concentration at half of the fitted maximal effect. The method, boiled down:
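Tox21 qHTS format; PXR-Luc HepG2, 2,000/well, charcoal-stripped FBS 5%. Cpd exposure 24hr. Read: CellTiter-Fluor fluorescence, multiplexed with luciferase.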

A short description of experiment [17]: Caspase-3/7 induction in CHO-K1 cells by small molecules, qHTS cell viability counter screen (AID 1346979). Further: nearly all actives have a fitted effect of over 35% in size. Further: potency means the concentration at half of the fitted maximal effect. The method, boiled down: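 CellTiter-Fluor viability check, qHTS format: wild-type CHO-K1, 16hr compound treatment, 1hr reagent incubation, fluorescence read.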
The nature of experiment [18]: Caspase-3/7 induction in HepG2 cells by small molecules, qHTS cell viability counter screen (AID 1346981). Further: series mostly up to about 92 µM; nearly all actives have a fitted effect of over 30% in size. The method, boiled down:
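Wild-type HepG2 cells, 2,000/well, settled 5 hr at 37 C, 5% CO2 before compound addition. Viability read by CellTiter-Fluor fluorescence, reagent added after 16 hr compound exposure, then 1 hr at 37C, in the same wells as the caspase read.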

For experiment [19], the target named is Nuclear receptor subfamily 1 group I member 2 (Homo sapiens) (UniProt O75469). Nature of the experiment: Human pregnane X receptor (PXR) small molecule agonists, qHTS assay (AID 1346982). Further: nearly all actives have a fitted effect of over 35% in size. Further: potency means the concentration at half of the fitted maximal effect. In short, it runs like this: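 PXR-Luc HepG2 reporter cells (CYP3A4-driven luciferase) in 5% charcoal-stripped FBS medium, plated 5 h before compound addition, then treated 24 h at 37C. Luciferase read by ONE-Glo luminescence after 30 min at room temperature.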
Sequence of Nuclear receptor subfamily 1 group I member 2 (Homo sapiens) (O75469 whole entry, looked up): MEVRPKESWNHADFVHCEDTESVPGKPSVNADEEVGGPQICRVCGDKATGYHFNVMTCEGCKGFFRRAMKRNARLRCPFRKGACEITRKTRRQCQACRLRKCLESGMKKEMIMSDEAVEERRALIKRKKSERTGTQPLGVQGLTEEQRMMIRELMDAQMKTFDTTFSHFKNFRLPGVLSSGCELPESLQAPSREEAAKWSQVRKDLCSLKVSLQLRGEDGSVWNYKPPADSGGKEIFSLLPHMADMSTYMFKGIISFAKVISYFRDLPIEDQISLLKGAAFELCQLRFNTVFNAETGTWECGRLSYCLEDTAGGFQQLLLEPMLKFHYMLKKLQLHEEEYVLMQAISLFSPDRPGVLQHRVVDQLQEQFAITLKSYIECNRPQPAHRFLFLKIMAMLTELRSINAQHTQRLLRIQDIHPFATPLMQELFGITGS

Experiment [20] can be described thus: qHTS assay to identify small molecule agonists of the progesterone receptor (PR) signaling pathway - cell viability counter screen (AID 1346799; calls by dose curve; further: nearly all actives have a fitted effect of over 45% in size). The method, boiled down:
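Here, 3,000 PR-UAS-bla HEK293T cells per well were treated with compounds for 16 hr after a 6 hr preincubation at 37C and 5% CO2; cell viability is the CellTiter-Glo luminescence signal.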
On the % scale 0 is the no-effect control and ±100 the full control effect.

Sequence of Estrogen receptor (Homo sapiens) (P03372 whole entry, looked up): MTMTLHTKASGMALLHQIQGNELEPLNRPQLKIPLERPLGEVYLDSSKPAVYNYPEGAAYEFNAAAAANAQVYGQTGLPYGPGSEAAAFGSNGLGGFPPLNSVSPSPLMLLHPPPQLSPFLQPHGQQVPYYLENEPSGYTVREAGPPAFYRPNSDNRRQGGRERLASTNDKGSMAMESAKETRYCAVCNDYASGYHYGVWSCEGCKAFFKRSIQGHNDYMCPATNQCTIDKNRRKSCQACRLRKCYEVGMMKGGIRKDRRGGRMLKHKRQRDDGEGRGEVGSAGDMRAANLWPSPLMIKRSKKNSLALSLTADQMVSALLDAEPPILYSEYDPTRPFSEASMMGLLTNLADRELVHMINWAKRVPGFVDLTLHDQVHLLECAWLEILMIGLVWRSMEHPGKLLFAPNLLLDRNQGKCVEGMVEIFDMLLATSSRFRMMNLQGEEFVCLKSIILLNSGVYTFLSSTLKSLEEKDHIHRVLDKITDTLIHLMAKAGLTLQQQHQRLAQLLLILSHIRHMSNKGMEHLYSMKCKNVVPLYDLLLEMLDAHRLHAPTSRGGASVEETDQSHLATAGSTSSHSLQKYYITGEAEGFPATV
Sequence of Progesterone receptor (Homo sapiens) (P06401 whole entry, looked up): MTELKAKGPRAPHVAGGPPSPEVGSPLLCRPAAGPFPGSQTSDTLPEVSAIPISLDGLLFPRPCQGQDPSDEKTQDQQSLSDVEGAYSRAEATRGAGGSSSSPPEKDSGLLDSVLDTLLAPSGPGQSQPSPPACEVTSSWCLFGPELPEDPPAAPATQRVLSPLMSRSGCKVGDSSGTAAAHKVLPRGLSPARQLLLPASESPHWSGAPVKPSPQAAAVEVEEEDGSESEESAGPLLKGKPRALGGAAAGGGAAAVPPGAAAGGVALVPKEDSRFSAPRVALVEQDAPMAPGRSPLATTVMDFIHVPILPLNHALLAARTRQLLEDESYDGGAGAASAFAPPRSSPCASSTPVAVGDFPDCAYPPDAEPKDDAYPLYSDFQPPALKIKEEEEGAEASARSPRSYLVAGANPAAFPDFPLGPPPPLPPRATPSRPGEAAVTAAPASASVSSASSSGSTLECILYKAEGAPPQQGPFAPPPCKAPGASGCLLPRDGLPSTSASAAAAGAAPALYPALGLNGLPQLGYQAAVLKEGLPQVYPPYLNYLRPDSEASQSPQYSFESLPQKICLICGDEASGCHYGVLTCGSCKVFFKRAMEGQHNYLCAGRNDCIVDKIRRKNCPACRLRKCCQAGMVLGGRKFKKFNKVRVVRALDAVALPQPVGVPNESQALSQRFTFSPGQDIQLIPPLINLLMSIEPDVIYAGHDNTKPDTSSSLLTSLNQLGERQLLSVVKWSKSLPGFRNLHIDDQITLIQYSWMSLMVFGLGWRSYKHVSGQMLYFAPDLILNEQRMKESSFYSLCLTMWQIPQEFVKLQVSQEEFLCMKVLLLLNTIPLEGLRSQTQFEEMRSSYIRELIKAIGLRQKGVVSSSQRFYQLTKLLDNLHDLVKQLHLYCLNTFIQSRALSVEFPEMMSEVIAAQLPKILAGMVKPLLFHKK

Regarding `CN1CCN(CCCN2c3ccccc3Sc3ccc(Cl)cc32)CC1`, the figures for the Potency in [1], in [4] and in experiment [7] were 13.3 µM (active), 26.6 µM (active) and 21.1 µM (active), respectively. Also, the Potency result in experiment [2], in [3], in experiment [5], in experiment [8], in [9] and in experiment [11] was “inactive” each time. In experiment [12], the Potency entry was “inactive”. For the same compound, the compound was called inactive in experiment [6] and in experiment [10].
For the compound `O=C(CCN1CCC(c2ccccc2)C1)c1ccc2c(c1)OCCO2` (stereo not drawn), the Potency entry in experiment [1], in experiment [2], in experiment [3], in experiment [4], in experiment [5] and in experiment [13] was “inactive” throughout. The Potency result in [7], in experiment [8], in experiment [9], in [14], in [15] and in experiment [11] was “inactive” throughout. Also, the Potency result in [12] and in experiment [18] was “inactive” each time. In addition, in experiment [10], the call was inactive. In addition, the Potency in [16] is 23.7 µM (active); in [17] it was 26.6 µM (active); in experiment [19], 13.3 µM (active).
On to `O=C1OC(O)C(C(Cl)Cl)=C1Cl` (stereo not drawn), for which the Potency entry in experiment [1], in experiment [2], in experiment [3], in [4], in experiment [5] and in experiment [20] was “inactive” in each case. For the same compound, the Potency entry in [8], in experiment [9], in [14], in experiment [15], in [11] and in experiment [12] was “inactive” each time. The result in [10] was inactive. In addition, in experiment [17], the Potency was 17.8 µM (active).
Take `C=CC(=O)OCCOC1C2CCC1C1CC=CC12` (stereo not drawn): the activity change, negative = cytotoxicity was 2.85% [at 19 µM] in [1]; 0.411% [at 19 µM] in experiment [5]; 13.6% [at 18.9 µM] in experiment [7]; 1.19% [at 19 µM] in experiment [20]; 7.46% [at 15.8 µM] in experiment [9]; 5.4% [at 19 µM] in experiment [16]. Also, in [18], the activity change, negative = cytotoxicity is 6.81% [at 19 µM]. Further, the activation is 0.428% [at 19 µM] in experiment [2], -4.69% [at 15.8 µM] in [10], -0.0878% [at 11.8 µM] in experiment [15] and 5.97% [at 19 µM] in experiment [19]. The cAMP activity change in experiment [3] is -2.01% [at 18.9 µM, stronger effect = higher value]. Further, the activity change, negative = inhibition in [4] is 6.1% [at 19 µM]. Besides, in experiment [8], the viability change, negative = cytotoxic is -7.56% [at 15.8 µM]. Also, the caspase activation in experiment [11] was 2.88% [at 19 µM]. In addition, the caspase-3/7 activation in experiment [12] was 0.29% [at 19 µM].
In the case of `CCN(CC)c1ccc(C=O)c(O)c1`, the Potency entry in experiment [1], in [2], in experiment [3], in experiment [4], in experiment [5] and in experiment [7] was “inactive” each time. In addition, the Potency result in experiment [20], in experiment [8], in [9], in [16], in experiment [11] and in experiment [12] was “inactive” each time. Moreover, in experiment [18], the Potency result was “inactive”. Also, the compound was called inactive in [6] and in [10]. The Potency in [19] was 61.1 µM (active).
Consider `O=C(N[C@H](CO)[C@H](O)c1ccc([N+](=O)[O-])cc1)C(Cl)Cl`, for which the Potency result in experiment [1], in [2], in experiment [3], in experiment [4], in experiment [5] and in [8] was “inactive” throughout. In addition, the Potency result in [9], in [16], in [11], in experiment [17] and in [12] was “inactive” each time. In addition, the result in [6] and in experiment [10] was inactive.
`CCNc1nc(NC(C)(C)C)nc(OC)n1`: the Potency entry in [1], in experiment [2], in experiment [3], in experiment [4], in experiment [5] and in experiment [13] was “inactive” each time. For the same compound, the Potency entry in experiment [7], in experiment [8], in experiment [9], in experiment [14], in experiment [15] and in experiment [16] was “inactive” in each case. For the same compound, the Potency result in experiment [11], in [17] and in experiment [12] was “inactive” each time. For the same compound, the compound was called inactive in experiment [6] and in experiment [10]. For the same compound, the Potency in experiment [19] is 61.1 µM (active).
For `N#Cc1ccc(C/C(=N/NC(=O)Nc2ccc(OC(F)(F)F)cc2)c2cccc(C(F)(F)F)c2)cc1`, the Potency result in experiment [1], in [2], in experiment [3], in [4], in experiment [5] and in [20] was “inactive” throughout. The Potency result in experiment [8], in [9], in experiment [14], in [16], in experiment [11] and in experiment [12] was “inactive” in each case. Moreover, the outcome in experiment [6] and in [10] was inactive. Moreover, the Potency in [13] was 27.3 µM (active); in experiment [19], 54.5 µM (active).
